This note sets out measurements from PubChem BioAssay (NCI).

Structures are written as SMILES. Compounds without any hit were thinned out: in the full panel of roughly 83,000, 20% have a hit.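 Values shown are percent growth following 48 h exposure of cells in 96-well plates to a single concentration of compound; below 10 was considered active.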 A number with no mark means an inactive call. Activity calls are given as the source filed them.

Assay in all cases: NCI-60 one-dose screen, 48 h (100 = growth as untreated, 0 = no growth, -100 = all killed)
Holding throughout (details): 10 µM unless noted

Test [1] relates to DU-145 prostate.
Test [2] deals with K-562 leukemia.
Test [3] has as its system MALME-3M melanoma.
For test [4], the system named is MDA-MB-231 breast.
In test [5] the test system is RXF 393 renal.
Test [6] has as its system SF-268 CNS.
For test [7], the system named is SF-295 CNS.
Test [8] deals with SF-539 CNS.
Test [9] deals with UACC-257 melanoma.
For test [10], the system named is M14 melanoma.
Test [11] deals with HCT-15 colon.
The test system of test [12] is HT29 colon.
In test [13] the test system is SNB-75 CNS.
Test [14] has as its system SNB-19 CNS.
For test [15], the system named is U251 CNS.
Test [16] has as its system PC-3 prostate.
The subject of test [17] is SK-MEL-5 melanoma.
Test [18] has as its system UACC-62 melanoma.
For test [19], the system named is LOX IMVI melanoma.
For test [20], the system named is SK-MEL-28 melanoma.

On to `O=C1COCCN1c1ccc(NCc2cn(Cc3cccc4ccccc34)c3ccccc23)cc1`, for which the growth in test [1] was 98.7%; in test [2], 84.6%; in test [3] it was 90.1%; in [4], 101%; in [5] it was 43.1%; in test [6], 85.3%. The growth in [7] is 89.6%; in test [8] it was 95.6%; in test [9], 78.4%; in test [10], 89%; in test [11], 74%; in [12], 97.7%. The growth in test [13] was 79.6%; in [14], 97.9%; in test [15], 74.5%; in test [16], 79.4%; in [17], 82.1%; in test [18], 41.7%. Moreover, the figures for the growth in test [19] and in test [20] were 91% and 92.6%, respectively.

`O=c1cc(-c2ccccc2)oc2c(O)c(O)ccc12`: the growth in test [1] was 68.4%; in test [2] it was 63.9%; in [3], 87.2%; in [4], 71%; in test [5], 72.9%; in test [6], 67.6%. The growth in [7] was 64.5%; in [8], 53.1%; in test [9] it was 85.3%; in test [10], 58.8%; in test [11] it was 38%; in test [12], 77.4%. Also, the growth was 73.7% in [13]; 58% in [14]; 43.1% in [15]; 67.4% in test [16]; 53.6% in [17]; 72.7% in test [18]. Further, the growth in test [19] is 53.9%.

With `CC(C)CCNCC(C)(C)O`, the growth in [1] is 118%; in test [2], 109%; in test [3], 121%; in test [4], 116%; in test [5], 117%; in [6], 106%. Moreover, the growth in test [7] was 111%; in [8], 101%; in [9], 102%; in test [10], 110%; in test [11] it was 99.1%; in test [12], 103%. Also, the growth in test [13] was 90.3%; in [14], 109%; in test [15] it was 104%; in test [16] it was 98.6%; in test [17], 113%; in test [18] it was 111%. In addition, in test [19], the growth was 101%.

As to `CSc1nc(=S)c2nc(SC)n(-c3ccccc3)c2[nH]1`, the growth was 108% in [1]; 98.5% in [2]; 109% in [3]; 105% in test [4]; 108% in test [5]; 96.4% in [6]. Moreover, the growth in test [7] was 105%; in test [8], 103%; in test [9], 96.3%; in test [10] it was 102%; in [11], 106%; in [12], 92.3%. The growth in [13] was 94.8%; in test [14], 100%; in [15], 93.5%; in [16], 82.3%; in test [17], 98.5%; in test [18], 90.3%. Further, in [19], the growth was 90.9%.

Take `O=[N+]([O-])c1cc([N+](=O)[O-])c(C(F)(F)F)cc1NN=C(c1ccc(O)cc1)c1ccc(O)cc1`: the growth was 114% in [1]; 103% in [2]; 117% in [3]; 83.2% in test [4]; -57.8% (active) in test [5]; 88% in test [6]. Also, the growth in test [7] is 110%; in [8], -64.7% (active); in test [9], -61% (active); in [10], -47.8% (active); in test [11], 13.7%; in [12] it was 91.6%. Further, the growth is 92.7% in test [13]; -4.43% (active) in test [14]; 26.2% in [15]; 51.1% in [16]; -96.7% (active) in test [17]; 60.6% in test [18]. In addition, the growth in [19] is 14%.

As to `Cn1cc(-c2nnc(-c3cn(C)c4ncccc34)s2)c2ccccc21`, the growth in test [1] is 73.6%; in test [2], 27.8%; in test [3], 29.1%; in test [4], 40.2%; in test [5], 78.4%; in test [6] it was 72.1%. The growth is 47.7% in test [7]; 45.8% in test [8]; 96.1% in test [9]; 92.8% in test [10]; 45.1% in test [11]; 54.3% in [12]. Further, the growth was 49.4% in test [13]; 76.6% in [14]; 74.8% in test [15]; 53.8% in test [16]; 63.7% in test [17]; 69.2% in test [18]. For the same compound, the growth in test [19] was 86%.

As to `O=C(NCCO)c1cccnc1`, the growth is 109% in test [1]; 95.2% in test [2]; 105% in test [3]; 112% in [4]; 112% in [5]; 100% in [6]. The growth in test [7] is 101%; in test [8] it was 101%; in test [9] it was 87.7%; in test [10], 104%; in test [11], 113%; in test [12], 91.5%. Also, the growth in [13] was 92.9%; in test [14], 101%; in [15] it was 92.7%; in test [16] it was 83.4%; in test [17] it was 96%; in test [18] it was 105%. In test [19], the growth was 95%.

On to `Fc1cc2[nH]ncc2c2c3c(c(-c4cn[nH]c4)nc12)CCCC3`, for which the growth in test [1] is 7.37% (active); in test [2] it was 15.4%; in test [3], -14.8% (active); in test [4], 3.56% (active); in test [5], -56% (active); in [6], 3.1% (active). Also, the growth is 9.21% (active) in [7]; -30.7% (active) in [8]; -22.2% (active) in [9]; 1.03% (active) in [10]; 4.51% (active) in test [11]; 11% in [12]. Besides, the growth is 3.38% (active) in test [13]; 8.75% (active) in [14]; -1.45% (active) in test [15]; 7.08% (active) in test [16]; -69.4% (active) in test [17]; -48% (active) in test [18]. For the same compound, the growth in [19] was 0.769% (active).

Consider `CCOC(=O)c1nn(C2CCCCO2)c2ccc(NC(=O)CSc3nc4ccccc4c(=O)[nH]3)cc12` (configuration not stated), for which the growth in [1] is 102%; in test [2], 99.4%; in test [3], 103%; in test [4], 79.9%; in [5], 71.8%; in test [6], 90.1%. Also, the growth in [7] was 97.6%; in test [8] it was 82.4%; in test [9] it was 102%; in [10] it was 100%; in test [11], 99.5%; in [12], 125%. The growth in test [13] was 68.5%; in test [14], 76.3%; in [15], 97.2%; in [16] it was 105%; in test [17], 98.1%; in test [18], 94.5%. Further, in test [19], the growth is 96.2%.

`O=C(O)c1cn(C2CC2)c2cc(N3CCN(Cc4cc(Cl)ccc4O)CC3)c(F)cc2c1=O`: the growth in test [1] was 95.2%; in [2] it was 46.5%; in test [3], 80.7%; in test [4], 71.3%; in test [5], 60.2%; in test [6], 75.8%. For the same compound, the growth in test [7] was 34.3%; in [8], 74%; in test [9] it was 80.7%; in test [10] it was 59.2%; in [11] it was 45.7%; in [12], 44.9%. Besides, the growth in test [13] was 67.6%; in [14], 60.2%; in test [15], 36.6%; in test [16] it was 54.7%; in test [17], 58.8%; in [18], 54.9%. Moreover, the growth was 57.1% in test [19] and 71.7% in test [20].

In the case of `CCCCCCCCCCCCCCCCCCNC(=S)N/N=C/c1ccc(OC)c(OC)c1`, the growth in test [1] is 102%; in test [2], 98.8%; in [3], 87.4%; in test [4], 92.7%; in test [5] it was 110%; in [6], 98.7%. Moreover, the growth was 95.7% in test [7]; 93.6% in test [8]; 100% in test [9]; 104% in [10]; 88.4% in [11]; 99.9% in [12]. Besides, the growth was 88.2% in test [13]; 94% in test [14]; 90.1% in [15]; 92.1% in [16]; 95.3% in test [17]; 86.1% in [18]. Further, the growth in test [19] was 95.2%; in [20] it was 100%.

Regarding `COc1cc(OC)c(/C=C/C(=O)c2c(N)cc(OC)cc2OC)c(OC)c1`, the growth was 12.6% in test [1]; 13.9% in test [2]; 63.6% in test [3]; 41.2% in test [4]; -46.1% (active) in test [5]; 42.6% in [6]. Besides, the growth in test [7] is 4.26% (active); in test [8] it was -6.02% (active); in [9] it was 49.4%; in test [10], 18.2%; in [11] it was 21.2%; in test [12], 3.5% (active). In addition, the growth is 23.5% in test [13]; 27.9% in test [14]; 11.9% in test [15]; 11.8% in test [16]; 17% in test [17]; 9.68% (active) in test [18]. In addition, the growth was 23.2% in test [19] and 61% in [20].

`CC(C)(C)c1cc(C(=O)N2CCC(C(=O)NCCN)CC2)cc(C(C)(C)C)c1`: the growth in test [1] was 116%; in test [2] it was 103%; in [3], 95%; in test [4] it was 90.9%; in [5], 98.5%; in [6], 97.8%. Also, the growth in test [7] was 101%; in test [8] it was 98.4%; in test [9], 81%; in test [10] it was 113%; in [11], 103%; in test [12], 80.5%. In addition, the growth in test [13] is 79.4%; in test [14] it was 88%; in [15], 88.2%; in test [16] it was 92.5%; in test [17] it was 95.4%; in [18], 89.3%. The growth was 99.6% in test [19] and 101% in test [20].

In the case of `COc1cccc(-c2[nH]c(=S)ncc2C(=O)c2ccccc2)c1`, the growth in test [1] was 98.4%; in test [2], 35%; in test [3], 71%; in test [4], 99.3%; in [5] it was 90.6%; in [6], 90%. For the same compound, the growth was 68.6% in test [7]; 84.9% in [8]; 97.3% in [9]; 61.9% in test [10]; 50.8% in test [11]; 46.8% in test [12]. Moreover, the growth was 66.6% in test [13]; 82.9% in test [14]; 85% in test [15]; 91.6% in test [16]; 83.2% in [17]; 74.3% in test [18]. Besides, the growth was 72.4% in test [19] and 81.4% in test [20].

In the case of `CCOc1cc(/C=N\NC(=O)N/N=C/c2ccc(O)c(OCC)c2)ccc1O`, the growth in test [1] was 14.9%; in test [2] it was 10.6%; in [3], 60.2%; in [4], 51.5%; in [5] it was 24.9%; in test [6], 45.7%. Besides, the growth in test [7] was 18%; in [8], -9.06% (active); in test [9] it was 61.9%; in test [10], 19.3%; in test [11], 28.7%; in test [12], 27.6%. Moreover, the growth was 0.378% (active) in test [13]; 39.8% in test [14]; 33.7% in test [15]; 33% in test [16]; 11.5% in test [17]; 26.2% in test [18]. For the same compound, the figures for the growth in test [19] and in test [20] were 42.6% and 52.3%, respectively.
